Assay outcomes from PubChem.
An excerpt weighted towards active compounds, which were near 11% of everything screened.
HPGD block: HPGD (human) dehydrogenase inhibition. actives 4.3% (n = 150,000). purified HPGD, NADH fluorescence kinetic, PGE2 substrate. Potency, µM, without a hit: top-dose activity change, negative = inhibition, hits mostly inhibitors; also: potency is read from the fitted curve at half-maximal effect
Target sequence (P15428 whole entry, looked up): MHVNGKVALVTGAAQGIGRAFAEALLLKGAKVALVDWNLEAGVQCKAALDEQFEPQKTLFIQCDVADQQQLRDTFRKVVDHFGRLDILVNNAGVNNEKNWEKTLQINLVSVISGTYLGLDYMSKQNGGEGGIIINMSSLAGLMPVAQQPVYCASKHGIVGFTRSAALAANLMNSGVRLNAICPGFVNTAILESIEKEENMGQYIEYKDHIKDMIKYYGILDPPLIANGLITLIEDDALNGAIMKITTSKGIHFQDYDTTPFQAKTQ
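NADH formation kinetics: reaction with 30 uM PGE2 and 1 mM NAD+ (final), 20 nM enzyme, Tris-HCl pH 8 with Tween 20, after 15 min compound preincubation at room temperature. Fluorescence change, last versus first of five reads.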
ALDH1A1 block: inhibitors of human aldehyde dehydrogenase 1A1 | Purified ALDH1A1, NADH fluorescence, propionaldehyde substrate | Potency, µM (titrated, usually from 75.3 µM), for inactives: at the top dose activity, negative = inhibition, hits mostly inhibitors | actives 7.3% (n = 220,000) | AID 1030;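 also: potency is read from the fitted curve at half-maximal effect; plate controls were no enzyme wells and a reference inhibitor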
KDM4E inh: blocks human JMJD2E demethylase activity | Potency, µM (titrated, usually from 57.1 µM), for inactives: at the highest dose activity change, negative = inhibition, hits mostly inhibitors | B2RXH2 | actives 1.6% (n = 230,000) | JMJD2E catalytic domain, FDH-coupled NADH fluorescence (FDH is formaldehyde dehydrogenase);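 also: potency is read from the fitted curve at half-maximal effect; 0% = wells with enzyme and -100% = buffer wells without enzyme; nearly all actives have a fitted effect of over 50% in size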
PNC inhibitor: blocks assembly of the perinucleolar compartment; PC3M PTB-GFP, PNC prevalence imaging, 16 h; stronger effect = lower value; activity change (PNC), negative = inhibition, % at 10 µM; actives 3.1% (n = 140,000); AID 2417;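 active = readout at or below -70, meaning at least 70% loss of cells showing the perinucleolar compartment, a nuclear body marking cancer cells; inconclusive = readout between -30 and a set limit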;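 also: plate controls were DMSO wells for no effect and camptothecin positive control wells for full effect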
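PC3M cells stably expressing PTB-GFP, 750–1000 cells/well, treated 16 h at 37 °C with compound (23 nl of library stock), in duplicate. After paraformaldehyde fixation and Hoechst stain, imaged at 20x; PNC prevalence scored by image analysis.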
* marks the source's active call; other numbers are inactive results; ! = not confirmed by another sample; [ ] = dose if it differs, or a comment. Unless noted, calls follow the shape of the dose curve; as a rule, active = well fitted inhibition curve with a large enough effect (not every such curve was filed as active); inconclusive = small, poorly fitted or top-dose-only effect, or another doubt; inactive = no such curve, though single readings can be large or run the other way. Unless noted, % is scaled to controls: 0 for no effect and ±100 for the full control effect.

Screening O=C(Nc1c2c(nc3c1CCC3)CCCC2)c1ccccn1 returned HPGD block -3.7%, ALDH1A1 block 6.9%, KDM4E inh -0.7% and PNC inhibitor 58.0.
Screening COCCN1Cc2cc3cc(C)ccc3nc2SC1=Nc1ccc(OC)cc1 returned ALDH1A1 block -14.9% and KDM4E inh -2.7%.
`COc1ccc2c(c1)C(=O)N(CCc1ccc(S(=O)(=O)NC(=O)NC3CCCCC3)cc1)C(=O)C2(C)C` gave HPGD block inconclusive, ALDH1A1 block 16.8%[20.9 µM] and KDM4E inh 7.94µM*.
O=C1C(C2=C(O)c3ccccc3C2=O)=Nc2ccccc21 was read as HPGD block -18.1%, ALDH1A1 block 1.26µM*, KDM4E inh inconclusive and PNC inhibitor 31.0.
Screening CCC(=O)N1CCCc2cc(S(=O)(=O)N3CCCc4ccccc43)ccc21 returned HPGD block -12.8%, ALDH1A1 block 17.8µM*, KDM4E inh -10.0% and PNC inhibitor 1.8.
Cc1cc(C)c2cc(C)c(SCC(=O)NCc3ccco3)nc2c1 was read as ALDH1A1 block 14.1µM* and KDM4E inh -8.5%.
O=C(Cc1cccs1)NCc1cccs1 was read as HPGD block 15.8µM*, ALDH1A1 block inconclusive, KDM4E inh 5.2% and PNC inhibitor inconclusive.
O=C(C1=C[C@@H](C2CCCCC2)C[C@@H](OCc2ccc(CO)cc2)O1)N1CCN(Cc2ccccc2)CC1 was read as ALDH1A1 block inconclusive and KDM4E inh -27.1%.
Screening O=C1C(Nc2ccccc2)=C(N2CCCCC2)C(=O)c2ccccc21 returned HPGD block -1.3%, ALDH1A1 block 20µM*, KDM4E inh -7.5% and PNC inhibitor 61.0.
CN(Cc1ccccc1)Cc1nc2c(c(=O)n(C)c(=O)n2C)n1Cc1ccc(Cl)cc1 was read as HPGD block -5.5%, ALDH1A1 block inconclusive, KDM4E inh -2.1% and PNC inhibitor -6.5.
`COc1ccc(/C=C/C(=O)c2ccc(C)c([N+](=O)[O-])c2)cc1O` gave HPGD block 22.4µM*, ALDH1A1 block 22.4µM*, KDM4E inh -2.4% and PNC inhibitor 42.7.
For CN1CCN(C(=O)c2ccc(CSc3ccc(Cl)cc3)cc2)CC1 the results were HPGD block 8.91µM*, ALDH1A1 block 9.2%, KDM4E inh 11.4% and PNC inhibitor inconclusive.
For O=C1C2C(C(=O)N1CCN1CCN(Cc3ccc([N+](=O)[O-])cc3)CC1)[C@H]1C=C[C@@H]2C1 (stereo partly specified) the results were KDM4E inh -0.7%.
`COc1ccc(C(C)=O)cc1CN(C)C` gave HPGD block -3.8%, ALDH1A1 block 8.91µM*, KDM4E inh 1.6% and PNC inhibitor -2.4.
Screening CC(=O)OC(C)=O returned HPGD block -12.8% and ALDH1A1 block inconclusive.
`COc1ccc(S(=O)(=O)Cc2ccc(C(=O)N3CCCC3)o2)cc1` gave HPGD block -15.2%, ALDH1A1 block inconclusive, KDM4E inh 5.4% and PNC inhibitor inconclusive.
For COC(CC(=O)NNC(=S)Nc1ccc(Cl)cc1)OC the results were ALDH1A1 block -4.1% and KDM4E inh -4.9%.
Screening CNCCCOc1ccc(C(C)(C)c2ccccc2)cc1 returned HPGD block -9.5%, ALDH1A1 block inconclusive, KDM4E inh inconclusive and PNC inhibitor inconclusive.
Screening O=C(CC(Nc1ccc(F)cc1)C(=O)O)c1ccccc1 (stereo unspecified) returned HPGD block -6.2%, ALDH1A1 block inconclusive, KDM4E inh -2.4% and PNC inhibitor inconclusive.
Screening OCCC1CN(Cc2cccc(-n3cccn3)c2)CCN1Cc1ccccc1 (stereo unspecified) returned ALDH1A1 block -1.7% and KDM4E inh -27.7%.
For O=C(NCc1cccc(F)c1)C1CCN(C(=O)c2sccc2-n2cccc2)CC1 the results were ALDH1A1 block 5.01µM* and KDM4E inh -0.7%.
`CC(=O)NCc1ccc(S(=O)(=O)NC(C(=O)O)C(C)C)cc1` (stereo unspecified) gave ALDH1A1 block -3.5% and KDM4E inh 9.0%.
COC(=O)N1CCC2(CCCN(C(=O)Nc3ccccc3)C2)CC1 was read as HPGD block -6.2% and ALDH1A1 block 6.3%.
Screening Cc1n[nH]c(=O)nc1NCC1CCCO1 (stereo unspecified) returned HPGD block 28.2µM*, ALDH1A1 block inconclusive, KDM4E inh -5.9% and PNC inhibitor -27.3.
